# In PubChem BioAssay (Tox21):
# “And” between values parts separate entries of the source, which are not always exact repeats. Identical values can stand only once. Results filed as inconclusive are left out. Where a call stands in place of a potency, no number is given. Some structures have more than one record in an assay (separate samples or runs), and their calls can disagree. The source made the active and inactive calls. Unless noted, calls follow the shape of the dose curve; as a rule, active = well fitted curve in the direction sought with a large enough effect in the repeat runs; inconclusive = weak or mixed curves; inactive = no such curve, though single readings can be large; an effect the other way counts as inactive or inconclusive.
# Key:
# [1] = qHTS assay to identify small molecule agonists of the estrogen receptor alpha (ER-alpha) signaling pathway in the presence of an antagonist - cell viability counter screen (AID 1259386);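 also: cells exposed to compounds for 22 h at 37 °C before the viability read; nearly all actives have a fitted effect of over 30% in size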; also: potency is read from the fitted curve at half-maximal effect
# Method in brief: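 The test measures whether compounds kill ER-alpha reporter cells (VM7Luc4E2) under antagonist co-treatment (ICI-182,780, 10.0nM). Fluorescence from CellTiter-Fluor is read after a 22hr exposure.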
# [2] = biological target: Progesterone receptor (Homo sapiens) (UniProt P06401); test: qHTS assay to identify small molecule agonists of the progesterone receptor (PR) signaling pathway (AID 1346784; calls by dose curve; also: nearly all actives have a fitted effect of over 30% in size; also: potency is read from the fitted curve at half-maximal effect)
# Sequence of Progesterone receptor (Homo sapiens) (P06401 whole entry, looked up): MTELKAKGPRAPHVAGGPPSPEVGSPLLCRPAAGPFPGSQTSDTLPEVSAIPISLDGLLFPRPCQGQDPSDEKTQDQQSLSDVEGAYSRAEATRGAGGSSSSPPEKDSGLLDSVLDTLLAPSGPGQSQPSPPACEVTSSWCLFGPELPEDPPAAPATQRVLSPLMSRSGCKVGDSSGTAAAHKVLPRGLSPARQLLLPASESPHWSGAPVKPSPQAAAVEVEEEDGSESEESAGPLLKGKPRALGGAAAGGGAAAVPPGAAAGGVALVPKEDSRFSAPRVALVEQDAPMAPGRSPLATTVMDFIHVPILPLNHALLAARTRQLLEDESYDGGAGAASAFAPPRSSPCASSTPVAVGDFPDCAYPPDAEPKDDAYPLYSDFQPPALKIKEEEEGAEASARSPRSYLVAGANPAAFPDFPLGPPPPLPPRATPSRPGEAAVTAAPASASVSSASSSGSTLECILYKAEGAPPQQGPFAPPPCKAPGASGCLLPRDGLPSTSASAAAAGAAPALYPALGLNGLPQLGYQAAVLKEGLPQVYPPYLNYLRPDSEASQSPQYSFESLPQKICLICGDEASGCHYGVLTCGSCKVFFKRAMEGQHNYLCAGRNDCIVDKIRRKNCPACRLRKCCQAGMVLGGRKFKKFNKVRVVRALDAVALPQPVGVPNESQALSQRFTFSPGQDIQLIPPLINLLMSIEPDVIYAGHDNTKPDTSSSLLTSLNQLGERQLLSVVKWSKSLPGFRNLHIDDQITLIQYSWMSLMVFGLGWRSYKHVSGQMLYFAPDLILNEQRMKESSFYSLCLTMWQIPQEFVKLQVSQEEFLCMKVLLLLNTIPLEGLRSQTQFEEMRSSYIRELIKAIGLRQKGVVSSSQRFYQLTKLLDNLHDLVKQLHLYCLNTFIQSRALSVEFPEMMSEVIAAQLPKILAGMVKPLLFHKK
# Method in brief: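 PR-UAS-bla HEK 293T cells carrying a UAS-driven beta-lactamase reporter were seeded in medium with 2% charcoal-stripped FBS, preincubated 6 hr at 37C, then exposed to compounds in DMSO for 16 hr; agonism was read by LiveBLAzer B/G FRET fluorescence.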
# [3] = biological target: Progesterone receptor (Homo sapiens) (UniProt P06401); test: qHTS assay to identify small molecule antagonists of the progesterone receptor (PR) signaling pathway (AID 1346795; active = well fitted inhibition curve with a large enough effect in the signal ratio in the repeat runs, not every such curve was filed as active; the % refers to the signal ratio; also: potency is read from the fitted curve at half-maximal effect)
# Method in brief: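 PR-UAS-bla HEK293T cells carrying a UAS-driven beta-lactamase reporter were plated in medium with 2% charcoal-stripped FBS and rested 6 hr at 37C. Compounds were added with 1 nM R5020 (final) for 16 hr, then FRET substrate loaded 2 hr at room temperature.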
# [4] = qHTS assay to identify small molecule antagonists of the progesterone receptor (PR) signaling pathway - cell viability counter screen (AID 1346798); also: nearly all actives have a fitted effect of over 50% in size; also: potency is read from the fitted curve at half-maximal effect
# Method in brief: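 PR-UAS-bla HEK293T cells in medium with 2% charcoal-stripped FBS were treated with compounds plus R5020 for 16 hr at 37C. Cell viability was then read by CellTiter-Glo luminescence after 30 min at room temperature in the same wells.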
# [5] = qHTS assay to identify small molecule agonists of the progesterone receptor (PR) signaling pathway - cell viability counter screen (AID 1346799; calls by dose curve; also: nearly all actives have a fitted effect of over 45% in size; also: potency is read from the fitted curve at half-maximal effect)
# Method in brief: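 PR-UAS-bla HEK293T cells, 3,000 per well in medium with 2% charcoal-stripped FBS, were preincubated 6 hr at 37C, then exposed to compounds for 16 hr; viability was read as CellTiter-Glo luminescence after 30 min at room temperature.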
# [6] = qHTS assay to identify small molecule antagonists of the TGF-beta/Smad signaling pathway - cell viability counter screen (AID 1346824); also: nearly all actives have a fitted effect of over 50% in size
# Method in brief: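 Cytotoxicity counter-screen run in the same wells as the beta-lactamase Smad reporter read: CellTiter-Glo luminescence after 30 min at room temperature. HEK 293T SBE-bla cells had 5 hr compound exposure at 37 C with TGF-beta1 (0.25 ng/mL stock).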
# [7] = qHTS assay to identify small molecule agonists of the TGF-beta/Smad signaling pathway - cell viability counter screen (AID 1346829); also: top concentration of the series differs between compounds; nearly all actives have a fitted effect of over 45% in size
# Method in brief: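 SBE-bla HEK 293T cells plated overnight, compound exposure 5 hr at 37 C. Viability read in the same wells by CellTiter-Glo luminescence after 30 min at room temperature, following the beta-lactamase read.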
# [8] = qHTS assay to identify small molecule agonists of the TGF-beta/Smad signaling pathway (AID 1346859; active = well fitted activation curve with a large enough effect in the signal ratio in the repeat runs, not every such curve was filed as active; the % refers to the signal ratio; also: potency is read from the fitted curve at half-maximal effect; as to activation: series mostly up to about 77 µM)
# Method in brief: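 HEK 293T cells stably carrying a beta-lactamase reporter driven by the Smad binding element were seeded overnight, exposed to DMSO-dissolved compounds for 5 hr at 37 C, 5% CO2, then loaded with FRET substrate for 2 hr at room temperature.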
# [9] = biological target: Thyrotropin-releasing hormone receptor (Homo sapiens) (UniProt P34981); test: qHTS assay to identify small molecule antagonists of the thyrotropin-releasing hormone receptor (TRHR) signaling pathway (AID 1346877; active = well fitted inhibition curve with a large enough effect in the repeat runs, not every such curve was filed as active; also: potency is read from the fitted curve at half-maximal effect)
# Sequence of Thyrotropin-releasing hormone receptor (Homo sapiens) (P34981 whole entry, looked up): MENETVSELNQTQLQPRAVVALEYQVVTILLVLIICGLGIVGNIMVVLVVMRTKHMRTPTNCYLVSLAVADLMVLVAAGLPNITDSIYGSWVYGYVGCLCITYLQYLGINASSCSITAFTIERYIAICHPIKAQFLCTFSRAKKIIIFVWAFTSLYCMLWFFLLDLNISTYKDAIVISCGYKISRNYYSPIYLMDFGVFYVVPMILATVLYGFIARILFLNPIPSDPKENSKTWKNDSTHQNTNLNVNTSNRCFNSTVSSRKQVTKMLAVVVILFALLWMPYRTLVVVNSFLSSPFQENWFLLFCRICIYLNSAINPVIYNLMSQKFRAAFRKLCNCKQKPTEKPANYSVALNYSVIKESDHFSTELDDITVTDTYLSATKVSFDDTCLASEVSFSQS
# Method in brief: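 Overnight-plated (18 h, 37 °C) HEK293 cells expressing TRHR were dye-loaded 2 h, treated with compound, then stimulated with TRH at 1 nM final. Fluorescence intensity was captured every second for 3 min.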
# [10] = biological target: Thyrotropin-releasing hormone receptor (Homo sapiens) (UniProt P34981); test: qHTS assay to identify small molecule agonists of the thyrotropin-releasing hormone receptor (TRHR) signaling pathway (AID 1346891; calls by dose curve; also: potency is read from the fitted curve at half-maximal effect; as to activation: series mostly up to about 58 µM)
# Method in brief: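 TRHR-expressing HEK293 cells were plated 18 h at 37 °C/5% CO2, loaded with calcium dye 2 h at 37 °C, then given compound in DMSO; fluorescence was read kinetically for 3 min at 1 s intervals.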
SMILES,Potency [1],Potency [2],Potency [3],Potency [4],Potency [5],Potency [6],Potency [7],Potency [8],Potency [9],Potency [10],outcome [6]
CC(=O)O,inactive,inactive and 392 nM (active),inactive,inactive,inactive,inactive,inactive,inactive,,,
CCCCCCCCCCCC(=O)O,inactive,inactive,inactive,inactive,inactive,inactive,inactive,inactive,,,
CCCC[n+]1ccccc1,inactive,inactive,inactive,inactive,inactive,inactive,inactive,inactive,,,
COP(=O)(OC)OC=C(Cl)Cl,inactive,inactive,inactive,inactive,inactive,inactive,inactive,inactive,inactive,inactive,
CCC[N+]1(C)CCCCC1,inactive,inactive,inactive,inactive,inactive,inactive,inactive,inactive,,,
CCCCCCCCCCCCOS(=O)(=O)O,inactive,inactive,inactive,inactive,inactive and 27.3 µM (active),inactive,inactive,inactive,,,
COCC(=O)N(c1c(C)cccc1C)C(C)C(=O)OC (centres undefined),inactive,inactive,inactive,inactive,inactive,inactive,inactive,inactive,inactive,inactive,
CC[N+](CC)(CC)CC,inactive,inactive,inactive,inactive,inactive,inactive,inactive,inactive,,,
CCCC[N+]1(C)CCCCC1,inactive,inactive,inactive,inactive,inactive,inactive,inactive,inactive,,,
O=C(O)c1nc(Cl)ccc1Cl,inactive,inactive,inactive,inactive,inactive,inactive,inactive,inactive,,,
CCCCn1cc[n+](C)c1C,inactive,inactive,inactive,inactive,inactive,inactive,inactive,inactive,,,
CC[N+]1(C)CCCC1,inactive,19.8 µM (active) and inactive,inactive,inactive,inactive,inactive,inactive,inactive,,,
CCCCCCn1cc[n+](C)c1,inactive,inactive,inactive,inactive,inactive,inactive,inactive,inactive,,,
O=C(O)c1ccccc1O,inactive,inactive,inactive,inactive,inactive,inactive,inactive,inactive,,,
Cc1cc(Cl)ccc1OCC(=O)O,inactive,inactive,inactive,inactive,inactive,inactive,inactive,inactive,,,
O=[N+]([O-])O,inactive,inactive,inactive,inactive,inactive,inactive,inactive,inactive,,,inactive
O=C(O)CC(O)(CC(=O)O)C(=O)O,inactive,inactive and 87.8 nM (active),inactive,inactive,inactive,inactive,inactive,inactive,inactive,inactive,
O=C(O)COc1ccc(Cl)cc1Cl,inactive,inactive,inactive,inactive,inactive,inactive,inactive,inactive,,,
CC(Cl)(Cl)C(=O)O,inactive,inactive,inactive,inactive,inactive,inactive,inactive,inactive,,,
O=c1[nH]c(=O)n(Cl)c(=O)n1Cl,inactive,inactive,inactive,inactive,inactive,inactive,inactive,inactive,inactive,inactive,
CCCC[n+]1ccccc1C,inactive,inactive,inactive,inactive,inactive,inactive,inactive,inactive,,,
CCCCCC[n+]1ccccc1,inactive,inactive,inactive,inactive,inactive,inactive,inactive,inactive,,,
CCn1cc[n+](C)c1C,inactive,inactive,inactive,inactive,inactive,inactive,inactive,inactive,,,
C[N+](C)(C)Cc1ccccc1,inactive,inactive,inactive,inactive,inactive,inactive,inactive,48.7 µM (active) and inactive,,,
O=C(O)C(Cl)(Cl)Cl,inactive,inactive,inactive,inactive,inactive,inactive,inactive,inactive,inactive,inactive,
Cc1cc(-c2ccc(N)c(C)c2)ccc1N,inactive,inactive,61.8 µM (active) and 48.4 µM (active) and 17.2 µM (active),inactive,inactive,inactive,inactive,inactive,,,

SMILES,Potency [1],Potency [2],Potency [3],Potency [4],Potency [5],Potency [6],Potency [7],Potency [8],Potency [9],Potency [10],outcome [6]
O=C(O)CCl,inactive,inactive,inactive,inactive,inactive,inactive,inactive,inactive,inactive,inactive,
OCCOc1ccccc1,inactive,inactive,inactive,inactive,inactive,inactive,inactive,inactive,,,
O=[N+]([O-])c1ccccc1O,inactive,inactive,inactive,inactive,inactive,inactive,inactive,inactive,inactive,inactive,
CCC[N+]1(C)CCCC1,inactive,inactive,inactive,inactive,inactive,inactive,inactive,inactive,,,
CCCC[N+]1(C)CCCC1,inactive,inactive,inactive,inactive,inactive,inactive,inactive,inactive,,,
COc1ccc(N)cc1,inactive,inactive,inactive,inactive,inactive,inactive,inactive,inactive,,,
CCCC[n+]1cccc(C)c1,inactive,inactive,inactive,inactive,inactive,inactive,inactive,inactive,inactive,inactive,
Nc1ccccc1,inactive,inactive,inactive,inactive,inactive,inactive,inactive,inactive,inactive,inactive,
CCCC[n+]1ccc(C)cc1,inactive,,,,inactive and 60.8 µM (active),,inactive,inactive,inactive and 24 µM (active),inactive and 15.5 µM (active),
C[C@]12CCC(=O)C=C1CC[C@@H]1[C@@H]2CC[C@]2(C)C(=O)CC[C@@H]12,inactive,inactive,,,inactive and 61.1 µM (active),inactive,inactive,inactive,inactive,inactive,
O=c1nc(O)n(Cl)c(=O)n1Cl,inactive,inactive,inactive,inactive,inactive,inactive,inactive,inactive,inactive,inactive,
Nc1ccc(-c2ccc(N)c(Cl)c2)cc1Cl,inactive,,,,inactive,inactive,inactive,inactive,inactive,inactive,
CCCCCCCCCCn1cc[n+](C)c1,,inactive,31.4 µM (active) and 48.5 µM (active) and 27.3 µM (active),inactive,,inactive,inactive,inactive,,,
CCCCCCCCCCCCCCCCn1cc[n+](C)c1,inactive and 55 µM (active) and 21.7 µM (active),inactive,inactive and 21.7 µM (active),,inactive and 61.7 µM (active) and 30.7 µM (active),,,inactive,,,
CCCCCCCCn1cc[n+](C)c1,,inactive,inactive,inactive,,inactive,inactive,inactive,,,
CCCn1cc[n+](C)c1,inactive,inactive,inactive,inactive,inactive,inactive,inactive,inactive,inactive,inactive,
CCC(=O)C(CC(C)N(C)C)(c1ccccc1)c1ccccc1 (centres undefined),inactive,inactive,inactive,54.7 µM (active),43.5 µM (active),,inactive,,,,
CCNc1nc(Cl)nc(NCC)n1,inactive,inactive,inactive,inactive,inactive,inactive,inactive,inactive,inactive,inactive,
Cc1cc(Cl)ccc1N,inactive,inactive,inactive,inactive,inactive,inactive,inactive,inactive,inactive,inactive,
O=C(O)C(Cl)Cl,inactive,inactive,inactive,inactive,inactive,inactive,inactive,inactive,inactive,inactive,
CN(C)[C@@H]1C(=O)C(C(N)=O)=C(O)[C@@]2(O)C(=O)C3=C(O)c4c(O)cccc4[C@@](C)(O)[C@H]3[C@H](O)[C@@H]12,inactive,,,inactive,inactive,inactive,inactive,inactive,,,
C1CCC(NC2CCCCC2)CC1,inactive,inactive,inactive,inactive,inactive,inactive,inactive,inactive,inactive,inactive,
CNC,inactive,inactive,inactive,inactive,inactive,inactive,inactive,inactive,inactive,inactive,
Nc1ccc(-c2ccc(N)cc2)cc1,inactive,inactive,inactive,inactive,inactive,inactive,inactive,inactive,inactive,inactive,
O=S(=O)(O)O,inactive,,,inactive,inactive,inactive,inactive,inactive,,,
CCOP(=S)(OCC)Oc1ccc2c(C)c(Cl)c(=O)oc2c1,inactive,inactive,,,inactive,inactive,inactive,,inactive,inactive,
